The source made the active and inactive calls. A call without a number means that no potency is given here. The call rests on the fitted dose curve; in most records, active means well fitted activation curve with a large enough effect in the repeat runs; inconclusive means weak or mixed curves; inactive means flat fitted curve, though single readings scatter.

A short description of the experiment: A CellTox Green Cytotoxicity Assay to monitor cytotoxicity in HEK293 cells - 0 hour (AID 1224869). Further: nearly all actives have a fitted effect of over 50% in size. To be noted: CellTox Green fluorescence; series mostly up to 76.8 µM. An excerpt: National Center for Advancing Translational Sciences [NCATS]
NIH Chemical Genomics Center [NCGC]
U.S. Environmental Protection Agency [EPA]
National Institutes of Environmental Health Sciences [NIEHS]
National Toxicology Program [NTP]
Cell-based models are critical for drug discovery. Determining the natural cytotoxic effects resulting from test compounds is an essential research activity. A CellTox Green Cytotoxicity Assay to monitor cytotoxicity in real time of continues cell culture during 40 hours of the compound treatment was used to screen Tox21 10K library compounds in Hek293 cells. CellTox Green Cytotoxicity Assay is a nonlytic, homogeneous, biofluorescent method to measure cytotoxicity in cell culture after experimental manipulation. The assay system uses a proprietary asymmetric cyanine dye that is excluded from viable cells but preferentially stains the dead cell's DNA. […] Viable cells produce no appreciable increases in fluorescence. Therefore, the fluorescence signal produced by the binding interaction with dead cell DNA is proportional to cytotoxicity.
The mixture of Hek293 cell suspension and reagents were dispensed at 600cells/6 ul/well in 1536-well tissue culture treated black solid bottom plates using a Multidrop dispenser. After the assay plates were incubated at a 37 C/5% CO2 incubator for 5 hours, 23 nL of compounds dissolved in DMSO, positive and negative controls was transferred to the assay plate by a pintool work station. The plates were incubated at 37 C for 40 hours. The fluorescence intensity were measured at 0h, 8h, 16h, 24h, 32h and 40h time points using ViewLux plate reader during compound treatment.
Take `CC(=O)O[Si](C)(OC(C)=O)OC(C)=O`: the Potency entry was “inactive”. `COc1ccc2c(c1)c1c3n2CCN(C)C3=NCC1`: the Potency entry was “inactive”. Still for that read-out and setting: the entry for `N#Cc1cscn1` is “inactive”; for `CCCCCCCCCCCCCCCCCC#N` it is “inactive”. Same read-out and setting: the value for `O=C1CCC(=O)N1Cl` was “inactive”; that for `CCCCC1CCC(O)CC1` (stereo not given) was “inactive”; that for `O=C(O)CONC(=O)c1ccccc1` was “inactive”. Take `CO/N=C(/C(=O)N[C@@H]1C(=O)N2C(C(=O)[O-])=C(C[n+]3ccn4ncccc43)CS[C@H]12)c1nsc(N)n1`: the Potency result was “inactive”. The same measure, in the same setting: the value for `CCC(C(=O)OCCN1CCOC(c2ccccc2)C1C)c1ccccc1` (stereo not given) was “inactive”. On the same count and under the same terms, the value for `CCN(CC)CCN` was “inactive”. Same read-out and setting: the entry for `COC(=O)/C=C\C(=O)O` is “inactive”; for `CN(C)CCCO[C@@H]1[C@H]2OC(C)(C)O[C@H]2O[C@@H]1C(O)CO` (stereo not given in full) it is “inactive”; for `CCCCCC(C)O` (stereo not given) it is “inactive”. For `O=C(CN1CCNCC1)NC1CCCCC1`, the Potency entry was “inactive”.

As for `CCC(C)C(C)=O` (stereo not given), the Potency entry was “inactive”.

Take `O=C(Cn1ccnc1[N+](=O)[O-])NCc1ccccc1`: the Potency entry was “inactive”. Regarding `Nc1nnnn1-c1ccccc1`, the Potency result is “inactive”. For the compound `CCCCSCCCC`, the Potency entry is “inactive”. Same read-out and setting: the value for `Cc1ccccc1C(N)=O` was “inactive”; that for `Cn1nnc2c(C(N)=O)ncn2c1=O` was “inactive”. Same read-out and setting: the value for `O=C=NCC1CCCC(CN=C=O)C1` (stereo not given) was “inactive”. Still for that read-out and setting: the value for `OC1(c2ccc(Cl)cc2)CCNCC1` was “inactive”; that for `ONc1ccccc1` was “inactive”. For `Cc1ccnc(N)c1`, the Potency entry is “inactive”. The same measure, in the same setting: the entry for `O=C(O)CCCCCC(=O)O` is “inactive”; for `CSc1cnccn1` it is “inactive”.

With `Cc1ccc(C)c([N+](=O)[O-])c1`, the Potency result is “inactive”. Same read-out and setting: the entry for `COc1cc2c(cc1OC)C(=O)C(CC1CCN(Cc3ccccc3)CC1)C2` (stereo not given) is “inactive”; for `C=CCSSCCC` it is “inactive”; for `c1ccc2cnccc2c1` it is “inactive”. On the same count and under the same terms, the entry for `CC(O)COC(C)(C)C` (stereo not given) is “inactive”; for `C=Cc1ccc(C(C)(C)C)cc1` it is “inactive”. For `[O]=[Mo](=[O])=[O]`, the cytotoxicity is -18.1% [at 15.8 µM] (inactive). `CCc1occc(=O)c1O`: the Potency entry was “inactive”. As to `c1ccc2c(CC3=NCCN3)cccc2c1`, the Potency result is “inactive”. For `CCO`, the Potency result is “inactive”. Still for that read-out and setting: the entry for `O/N=C/C=N/O` is “inactive”; for `CC(C)CCOC(=O)c1ccccc1` it is “inactive”. The same measure, in the same setting: the entry for `CC(=O)CCc1ccc(OC(C)=O)cc1` is “inactive”. On the same count and under the same terms, the entry for `O=NN(CCCl)C(=O)NC1CCCCC1` is “inactive”.

Values taken from PubChem BioAssay (Tox21).
